Drawing on ChEMBL document CHEMBL4513146, “CO-ADD screening of Karazin Kharkiv National University (Ukraine) compounds”, this text covers Inhibition for 14 compounds.

Broadly, the Inhibition is the relative decrease from the control value, in per cent.

Results with a measured potency or affinity are listed apart.

The assay deals with Staphylococcus aureus. The following applies: Concentration 32 ug.mL-1;; ASSAY_TEST Inhibition of Bacterial Growth; detection method Absorption (OD600); MEDIA CAMHB; plate type 384well; NBS; CORNING #3640; time 18 hr.
In the case of `CCCCc1ccc(NC(=O)CSc2nnc3c4cc(-c5ccc(C)cc5)nn4ccn23)cc1`, the Inhibition stood at 10.93%.

For `CCC(C)NC(=O)CCn1c(=O)c2ccccc2n2c(=O)n(CC(=O)NCc3cccs3)nc12` (centres undefined), the Inhibition turned out to be 6.1%.

Take `Cc1cccc(NC(=O)Cn2nc3c4cc(-c5ccc(Cl)cc5)nn4ccn3c2=O)c1C`: the Inhibition is recorded as 5.13%.

For the compound `Cc1ccc(CNC(=O)CSc2nnc3c4cc(-c5ccc(C)cc5)nn4ccn23)cc1`, the Inhibition is given as 9.17%.

Turning to `CCOc1ccc(NC(=O)Cn2nc3c(SCc4ccc(Cl)cc4)nccn3c2=O)cc1`, the Inhibition is -1.92%.

Consider `CCc1nnc2c(S(=O)(=O)N(Cc3cc(F)cc(F)c3)c3ccc(F)cc3)cccn12`, for which the Inhibition is given as -5.33%.

As to `COc1cccc(Oc2nccn3c(=O)n(CC(=O)Nc4ccc(Br)cc4F)nc23)c1`, the Inhibition is on record as 14.87%.

On to `CCc1cccc(NC(=O)Cn2nc3ccc(SC(C)(C)C)nn3c2=O)c1`, for which the Inhibition is recorded as 9.57%.

Consider `O=C(CSc1nc2ccccc2n2cnnc12)N1CCN(c2ccc(F)cc2)CC1`, for which the Inhibition stood at 13.82%.

For `CCC(C)NC(=O)Cn1nc2n(CCC(=O)NC3CCCCC3)c(=O)c3ccccc3n2c1=O` (centres undefined), the Inhibition is recorded as -5.52%.

Regarding `CN(C(=O)Cn1nc2nc(Nc3ccc(F)cc3)ccn2c1=O)c1ccccc1`, the Inhibition is recorded as -13.79%.

With `Cc1cccc(NC(=O)CSc2nnc3ccc(C(=O)Nc4cccc(F)c4)cn23)c1C`, the Inhibition stood at 10.8%.

In the case of `O=C(Cn1nc2ccc(-c3ccc(Cl)cc3)nn2c1=O)Nc1ccccc1`, the Inhibition is -4.65%.

Consider `CCc1nnc2c(S(=O)(=O)N(Cc3cccc(OC)c3)c3cccc(C)c3)cccn12`, for which the Inhibition was 10.64%.
